In the supplement of paper PMC13380429:

Legend:
[1] = system: Vero E6 infected with SARS-CoV-2; assay: morphology score (similarity to uninfected cells); higher = more like uninfected cells; conditions: 24 h
[2] = system: Vero E6 infected with SARS-CoV-2; assay: SARS-CoV-2 infection rate relative to infected DMSO; higher = more infection, active = 60 or less; conditions: 24 h

| SMILES | morphology score [1] | SARS-CoV-2 infection rate [2] |
| --- | --- | --- |
| CCCn1cnc2c1c(=O)n(CCCCC(C)=O)c(=O)n2C [propentofylline] (10 µM) | 0.065 | 102% (inactive) |
| CCCc1cc(C)[nH]c(=O)c1CNC(=O)c1cc(-c2ccc(N3CCN(C(C)C)CC3)nc2)cc2c1cnn2C(C)C (10 µM) | 0.0705 | 110% (inactive) |
| NC[C@H](O)c1ccc(O)c(O)c1 [norepinephrine] (10 µM) | -0.067 | 109% (inactive) |
| CN1CCOC(c2ccccc2)c2ccccc2C1 (stereo not drawn) [nefopam] (10 µM) | 0.0314 | 108% (inactive) |
| Nc1nc(N)nc(NC2CC2)n1 [cyromazine] (10 µM) | 0.128 | 86.5% (inactive) |
| Cc1ncc([N+](=O)[O-])n1CC(O)CN1CCOCC1 (stereo not drawn) [morinidazole] (10 µM) | 0.12 | 111% (inactive) |
| CC(C)C[C@@H](C(=O)N[C@H](C(=O)OC1CCCC1)c1ccccc1)[C@H](O)C(=O)NO [tosedostat] (10 µM) | 0.243 | 97% (inactive) |
| CCCCCCCCc1ccc(CCC(N)(CO)CO)cc1 [fingolimod] (10 µM) | 0.717 | 26.5% (active) |
| C#C[C@]1(OC(=O)CCCCCC)CC[C@H]2[C@@H]3CCC4=CC(=O)CC[C@@H]4[C@H]3CC[C@@]21C [norethisterone-enanthate] (10 µM) | 0.146 | 96.5% (inactive) |
| COc1ccc(C(=O)NCc2cccnc2)cc1C(=O)NCc1cccnc1 [picotamide] (10 µM) | -0.08 | 115% (inactive) |
| CCN1CCCC(OC(=O)C(c2ccccc2)c2ccccc2)C1 (stereo not drawn) [piperidolate] (10 µM) | 0.17 | 106% (inactive) |
| NCC(CS(=O)(=O)O)c1ccc(Cl)cc1 (stereo not drawn) [saclofen] (10 µM) | 0.194 | 94.5% (inactive) |
| C[n+]1ccc(C(=O)NCc2ccccc2)cc1 [enisamium-iodide] (10 µM) | 0.172 | 90% (inactive) |
| O=C(Nc1ccc(O)cc1)c1ccccc1O [N-salicoylaminophenol] (10 µM) | 0.168 | 102% (inactive) |
| CCCCS(=O)(=O)N[C@@H](Cc1ccc(OCCCCC2CCNCC2)cc1)C(=O)O [tirofiban] (10 µM) | 0.0487 | 110% (inactive) |
| CN1[C@@H]2CC[C@H]1C[C@@H](OC(c1ccccc1)c1ccccc1)C2 [benztropine-mesylate] (10 µM) | 0.481 | 84.5% (inactive) |
| CCOc1cc(C(C)(C)C)ccc1C1=N[C@@](C)(c2ccc(Cl)cc2)[C@@](C)(c2ccc(Cl)cc2)N1C(=O)N1CCN(CCCS(C)(=O)=O)CC1 (10 µM) | -0.0507 | 104% (inactive) |
| COc1ccc(-c2oc3c(CC=C(C)C)c(O[C@@H]4O[C@H](CO)[C@@H](O)[C@H](O)[C@H]4O)cc(O)c3c(=O)c2O[C@@H]2O[C@@H](C)[C@H](O)[C@@H](O)[C@H]2O)cc1 [icariin] (10 µM) | 0.141 | 106% (inactive) |
| CC1(C)CCC(C)(C)c2cc(C3(c4ccc(C(=O)O)cc4)OCCO3)ccc21 (10 µM) | -0.00895 | 110% (inactive) |
| CN1c2ccccc2C(=O)N2CCc3c([nH]c4ccccc34)C21 (stereo in doubt) [evodiamine] (10 µM) | -0.093 | 100% (inactive) |

| SMILES | morphology score [1] | SARS-CoV-2 infection rate [2] |
| --- | --- | --- |
| CCCN1CCC[C@@H]2Cc3n[nH]cc3C[C@H]21 [quinpirol-(-)] (10 µM) | 0.203 | 92.5% (inactive) |
| CC(=O)OC/C=C(C)/C=C/C=C(C)/C=C/C1=C(C)CCCC1(C)C [retinyl-acetate] (10 µM) | -0.227 | 113% (inactive) |
| CN(C)c1cccc(Oc2cnc(Nc3cccc(O)c3)nc2)c1 (10 µM) | 0.0803 | 109% (inactive) |
| NS(=O)(=O)c1cc2c(cc1Cl)NC(C(Cl)Cl)NS2(=O)=O (stereo not drawn) [trichlormethiazide] (10 µM) | 0.0616 | 100% (inactive) |
| CCCCCN(CCCOC)C(=O)[C@@H](CCC(=O)O)NC(=O)c1ccc(Cl)c(Cl)c1 [dexloxiglumide] (10 µM) | 0.0908 | 107% (inactive) |
| COc1cc(C(=O)NCCCCCC(=O)O)cc(OC)c1OC [capobenic-acid] (10 µM) | 0.0878 | 108% (inactive) |
| CC(C)Oc1ccc(-c2nc(-c3cccc4c3CC[C@H]4NCCC(=O)O)no2)cc1C#N (10 µM) | 0.181 | 96.5% (inactive) |
| O=C(OCC(O)CO)c1ccccc1Nc1ccnc2cc(Cl)ccc12 (stereo not drawn) [glafenine] (10 µM) | 0.535 | 83% (inactive) |
| COC(=O)N[C@@H](C)CNc1nccc(-c2cn(C(C)C)nc2-c2cc(Cl)cc(NS(C)(=O)=O)c2F)n1 [Encorafenib (LGX818)] (0.833333 µM) | 0.0501 | 95% (inactive) |
| CCOC(=O)[C@H](C)C[C@@H](Cc1ccc(-c2ccccc2)cc1)NC(=O)CCC(=O)O [sacubitril] (10 µM) | 0.156 | 102% (inactive) |
| O=C1C(CC[S+]([O-])c2ccccc2)C(=O)N(c2ccccc2)N1c1ccccc1 (stereo not drawn) [sulfinpyrazone] (10 µM) | 0.0498 | 108% (inactive) |
| CN1CCCC(CN2c3ccccc3Sc3ccccc32)C1 (stereo not drawn) [mepazine] (10 µM) | 0.538 | 60.5% (inactive) |
| CCOc1ccccc1OC(c1ccccc1)C1CNCCO1 (stereo not drawn) [reboxetine] (10 µM) | -0.0871 | 113% (inactive) |
| C[N+](C)(C)CC#CCN1CCCC1=O [oxotremorine-M] (10 µM) | 0.0604 | 89.5% (inactive) |
| CC[C@H]1[C@@H](O)[C@@H]2[C@H](CC[C@]3(C)[C@@H]([C@H](C)CCC(=O)O)CC[C@@H]23)[C@@]2(C)CC[C@@H](O)C[C@@H]12 [obeticholic-acid] (10 µM) | 0.174 | 101% (inactive) |
| Cc1cn([C@@H]2C[C@@H](O)[C@H](CO)O2)c(=O)[nH]c1=O [telbivudine] (10 µM) | -0.036 | 118% (inactive) |
| CC(C)(CO)[C@@H](O)C(=O)NCCC(=O)O [pantothenic-acid] (10 µM) | 0.0324 | 110% (inactive) |
| CC[C@@H](C)N(C)C(=O)c1cc2ccccc2c(-c2ccccc2Cl)n1 (10 µM) | -0.122 | 111% (inactive) |
| Cc1cc(C)c(Nc2ccnc(Nc3ccc(C#N)cc3)n2)c(C)c1 [dapivirine] (0.833333 µM) | 0.07 | 114% (inactive) |
| CCC(C(=O)O)c1ccc(CC(C)C)cc1 (stereo not drawn) [butibufen] (10 µM) | 0.268 | 108% (inactive) |

| SMILES | morphology score [1] | SARS-CoV-2 infection rate [2] |
| --- | --- | --- |
| N#Cc1ccc(C(c2ccc(C#N)cc2)n2cncn2)cc1 [letrozole] (10 µM) | 0.138 | 102% (inactive) |
| C[C@@H]1NC(=O)[C@@H]2CCCN2C(=O)[C@H](CC(N)=O)NC(=O)[C@@H]2CSSC[C@H](N)C(=O)N[C@H]3CSSC[C@H](NC1=O)C(=O)N[C@@H]([C@@H](C)O)C(=O)NCC(=O)N[C@H](C(=O)N[C@@H](Cc1ccc(O)cc1)C(=O)O)CSSC[C@H](NC(=O)[C@H](Cc1ccc(O)cc1)NC(=O)[C@H](CCC(=O)O)NC3=O)C(=O)N2 [linaclotide] (10 µM) | 0.0259 | 106% (inactive) |
| CC(C)c1c(NC(=O)Nc2ccc(Cl)cc2)c(=O)n(-c2ccccc2)n1C (10 µM) | 0.0113 | 112% (inactive) |
| COP(=O)(OC)OC(c1ccc(Cl)cc1)P(=O)(OC)OC (stereo not drawn) [mifobate] (10 µM) | -0.0183 | 106% (inactive) |
| Clc1ccc2c(NCCNc3ccnc4cc(Cl)ccc34)ccnc2c1 (10 µM) | 0.0758 | 108% (inactive) |
| CCCCCCCCCCCCCCCCCCCCCCCCC(=O)O [pentacosanoic-acid] (10 µM) | 0.211 | 96% (inactive) |
| CN(C)c1ccc(-c2nc3c(N4CCN(CC(=O)Nc5nccs5)CC4)c(Cl)cnc3[nH]2)cc1 (10 µM) | 0.47 | 74.5% (inactive) |
| CCOCC(O)COc1ccc(NC(=O)CC[S+](C)C)cc1 (stereo not drawn) [suplatast] (10 µM) | 0.0407 | 102% (inactive) |
| NC(=O)C(c1ccccc1)(c1ccccc1)[C@@H]1CCN(CCc2ccc3c(c2)CCO3)C1 [darifenacin] (10 µM) | -0.025 | 106% (inactive) |
| FC(F)(F)c1cccc(-c2noc(-c3cc(-c4ccccc4)c(C(F)(F)F)s3)n2)c1 (10 µM) | -0.0447 | 114% (inactive) |
| CCOC(=O)n1ccn(C)c1=S [carbimazole] (10 µM) | 0.159 | 99% (inactive) |
| O=c1n(CCCN2CCN(c3cccc(Cl)c3)CC2)nc2ccccn12 [trazodone] (10 µM) | -0.132 | 116% (inactive) |
| C=CC1=C(C)c2cc3[nH]c(cc4nc(cc5[nH]c(cc1n2)c(C)c5CCC(=O)O)C(CCC(=O)O)=C4C)c(C)c3C=C [protoporphyrin-IX] (10 µM) | -0.0298 | 115% (inactive) |
| O=C(CCCCCCC(=O)Nc1cccnc1)NO [pyroxamide] (0.833333 µM) | 0.0384 | 104% (inactive) |
| CC(C)=CCC[C@]1(C)C=Cc2c(O)c3c(c(CC=C(C)C)c2O1)O[C@]12C(=C[C@@H]4C[C@H]1C(C)(C)O[C@@]2(C/C=C(/C)C(=O)O)C4=O)C3=O [gambogic-acid] (10 µM) | 0.0235 | 106% (inactive) |
| N#Cc1ccc(Oc2ccc3c(c2)COB3O)cc1 [crisaborole] (10 µM) | 0.0741 | 105% (inactive) |
| O=C(O)C(O)C(O)C(=O)O (stereo not drawn) [tartaric-acid] (10 µM) | -0.0312 | 103% (inactive) |
| CCc1c(O)cc(O)c(C(=O)c2ccc(OCCN3CCOCC3)c(OC)c2)c1CC(=O)N(CCOC)CCOC (10 µM) | -0.0338 | 102% (inactive) |
| COc1ccc2cc([C@H](C)C(=O)O)ccc2c1 [naproxen] (10 µM) | -0.0223 | 106% (inactive) |
